Measurements as given in the supplement of paper PMC6555819.

system: RARg homodimer (NR concentration 270 nM); assay: PBM binding z-score (relative to random genomic background probes); higher = stronger binding; sequences stand for … in GC…GCGATTGACAGCGTAGAATGAAGG
How it was run: (§1)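 Random background probes are the reference for binding z-scores. These scores derive from regression-normalized fluorescence on custom Agilent 4×180K protein-binding microarrays incubated 1 h with ligand-free nuclear receptor dimers. Binding was detected with antibodies against each partner (one per run).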

Sequence	PBM binding z-score
CGAACTAGGTTAAGGACAGTGAATCTCCGCACGC	0.965
CATACAGGGTCAGCTAGGCGAGAGTAGGGACGGC	4.53
ACAGACAGGTGATGTAGGTAACTCAGGCTATCAT	0.539
TGAATGAGGTTATAAGATCAGGTAACGTTGCAAA	1.13
TCTCGGAGGACACGAAAGGTCAGAGCTCGACATC	5.83
TCTCGGAGGACACGAAGGTCAGAGCATTCCAGAG	4.02
ATATGTAGGTTAAGGATCATTCAGGTTGGTTCGC	0.991
CAAACTAGGTCAAGAGGTAAAAGTCCGCTTCCCG	4.74
TCTCGGCGGACACGAAAGGTCAGAGCTCGACATC	4.06
AGAACGAGGGCAATGAGTTGATATCACGGGTGGC	1.45
CCTACTGGGCCATTCAGACGTCATTGATCATATG	0.169
TTACCAAGGTGAGCTGAGTTCGTTGATCCAACTC	0.307
TCTTGTAGATCAAAGGTTAAGAACGCCGAAGCCT	0.951
TCTCGGAGGACACGAAGGTCAGACCTTTCCAGAG	3.81
ATCTCTAGGGAAAAGTTCAGTGAATCCCGAGGAT	1.69
CCTAGGAGGACAACAGGAGGTCAGAGCTGCCAGA	3.47
CCGACTGGGGCCGAAAGGTTACCATACCATCCGG	1.28
CAAACTAGGTGAAGAGGTCAAAGTCCGCTTCCCG	3.96
CCGACTGGGGCATAAGGTCACCATAAGCCAGCCC	4.18
CCTGGTTGGTCAAGGTCACACACGCTATAGGTAC	4.71

Sequence	PBM binding z-score
AATACAGGGTCACTAGGCCAGGGTAGGTACGAAT	4.64
GCTGCTAGGTCAGGTTGGTCAGCGAACGGGTACG	4.03
CAAACTAGGTCAAGAGGTCAAAGTACGCTTCCCG	7.27
AGAATGAGGTTATTAAGATCAGGTAATTGCGGTC	0.895
TATCCTAGGTCATTGGGCCAGTATAGTACGCATC	4.55
TCTATTAGATGATTAGGGCAACCGAAACAGCGGA	0.575
ATCTCTAGGTCAGACTCAGTTCAGTGAAGAACGC	4.03
CGTCCAAGGTCGGCAGGTCAGTGAAAGCGACGTG	3.66
TGAATGAGGTTAAAGAGCAGGGAACGTGGCGTCG	1.34
CCTGGCAGGCCAATCTGGGTCACTCAAGGCTTGA	1.5
CCTTACGGGTCATTGACAGGTTATAGCATTTGGA	3.8
AGAATGAGTTTAAGATCAGGGAAACAGAATACAT	0.612
CCTACTGGGCCATTCAGAGGTAATTGATCATATG	0.162
TCTGCTAGGTCAGTTGGTCAGCTATCGAGCTGCC	3.33
CCTACTGGGCTATCAGGTCATTGATATCAACGTT	1.35
CAAACTGGGTCAAGAGGTCAAAGTCCGCTTCCCG	7.04
CGTCCACGGTCAGCAGGTCAGTGAAAGCGACGTG	3.3
TCTTGTAGATCAAATGTTAAGAAAGCCGAAGCCT	-0.241
GCTGCTAGGTCAACTGATGGTCCGCTAAAGCTCG	5.3
CCGATTGGGGCAGAAAGGTTACCATACCATCCGG	1.25

system: RXRa DBDmut IVT, anti-RXR (DBD mutation: RXRa K156A/R161A, NR concentration 90 nM); assay: as above
How it was run: as §1

Sequence	PBM binding z-score
CGAACTAGGTTAAGGACAGTGAATCTCCGCACGC	0.432
CATACAGGGTCAGCTAGGCGAGAGTAGGGACGGC	1.72
ACAGACAGGTGATGTAGGTAACTCAGGCTATCAT	-0.0727
TGAATGAGGTTATAAGATCAGGTAACGTTGCAAA	0.758
TCTCGGAGGACACGAAAGGTCAGAGCTCGACATC	0.844
TCTCGGAGGACACGAAGGTCAGAGCATTCCAGAG	0.583
ATATGTAGGTTAAGGATCATTCAGGTTGGTTCGC	0.797
CAAACTAGGTCAAGAGGTAAAAGTCCGCTTCCCG	1.44
TCTCGGCGGACACGAAAGGTCAGAGCTCGACATC	0.462
AGAACGAGGGCAATGAGTTGATATCACGGGTGGC	2.15
CCTACTGGGCCATTCAGACGTCATTGATCATATG	-0.119
TTACCAAGGTGAGCTGAGTTCGTTGATCCAACTC	0.458
TCTTGTAGATCAAAGGTTAAGAACGCCGAAGCCT	0.794
TCTCGGAGGACACGAAGGTCAGACCTTTCCAGAG	1.03
ATCTCTAGGGAAAAGTTCAGTGAATCCCGAGGAT	0.323
CCTAGGAGGACAACAGGAGGTCAGAGCTGCCAGA	0.503
CCGACTGGGGCCGAAAGGTTACCATACCATCCGG	-0.679
CAAACTAGGTGAAGAGGTCAAAGTCCGCTTCCCG	1.73
CCGACTGGGGCATAAGGTCACCATAAGCCAGCCC	0.204
CCTGGTTGGTCAAGGTCACACACGCTATAGGTAC	1.46

Sequence	PBM binding z-score
AATACAGGGTCACTAGGCCAGGGTAGGTACGAAT	2.33
GCTGCTAGGTCAGGTTGGTCAGCGAACGGGTACG	0.514
CAAACTAGGTCAAGAGGTCAAAGTACGCTTCCCG	3.15
AGAATGAGGTTATTAAGATCAGGTAATTGCGGTC	1.8
TATCCTAGGTCATTGGGCCAGTATAGTACGCATC	2.33
TCTATTAGATGATTAGGGCAACCGAAACAGCGGA	1.02
ATCTCTAGGTCAGACTCAGTTCAGTGAAGAACGC	1.47
CGTCCAAGGTCGGCAGGTCAGTGAAAGCGACGTG	1.36
TGAATGAGGTTAAAGAGCAGGGAACGTGGCGTCG	1.01
CCTGGCAGGCCAATCTGGGTCACTCAAGGCTTGA	-0.376
CCTTACGGGTCATTGACAGGTTATAGCATTTGGA	2.9
AGAATGAGTTTAAGATCAGGGAAACAGAATACAT	2.68
CCTACTGGGCCATTCAGAGGTAATTGATCATATG	-0.042
TCTGCTAGGTCAGTTGGTCAGCTATCGAGCTGCC	0.537
CCTACTGGGCTATCAGGTCATTGATATCAACGTT	0.092
CAAACTGGGTCAAGAGGTCAAAGTCCGCTTCCCG	2.51
CGTCCACGGTCAGCAGGTCAGTGAAAGCGACGTG	0.0347
TCTTGTAGATCAAATGTTAAGAAAGCCGAAGCCT	1.15
GCTGCTAGGTCAACTGATGGTCCGCTAAAGCTCG	1.53
CCGATTGGGGCAGAAAGGTTACCATACCATCCGG	-0.405
